Laboratory results as given in the supplement of paper PMC4466140.

What follows are binders tested against CaNbp2 (assay: SPOT peptide array binding signal intensity (averaged, normalized) (arbitrary units (background-subtracted, floor 0; scale differs between SH3 domains)); higher = stronger binding of the SH3 domain to the peptide).
Summary of the method: (§1)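 Binding signal refers to normalized, background-subtracted spot intensity averaged over replicates, expressed in arbitrary units that differ between domains. GST-fused SH3 domains from four yeast species were incubated at 10 μg/ml overnight at 4°C on cellulose membranes of synthetic 15-mer peptides with cysteines replaced by serines. Bound protein was detected with anti-GST antibody, an HRP anti-mouse secondary and luminol, and quantified with Genespotter.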
AAAPKHAPPPVPNET was tested, and the “SPOT peptide array binding signal intensity” value was at most 0.

These binders were tested against CaRvs167 in the same assay as above.
Summary of the method: as §1
With AAAPKHAPPPVPNET the “SPOT peptide array binding signal intensity” value was at most 0.

These binders were tested against CaRvs167-3 in the same assay as above.
Summary of the method: as §1
In the case of AAAPKHAPPPVPNET, the “SPOT peptide array binding signal intensity” value is reported as 0.5.

These binders were tested against CaSho1 in the same assay as above.
Summary of the method: as §1
For AAAPKHAPPPVPNET, the “SPOT peptide array binding signal intensity” value was at most 0.

Each binder was assayed against CaSla1-D1-D2 in the same assay as above.
Summary of the method: as §1
In the case of AAAPKHAPPPVPNET, the “SPOT peptide array binding signal intensity” value is reported as at most 0.

These binders were tested against CaSla1-D3 in the same assay as above.
Summary of the method: as §1
With AAAPKHAPPPVPNET the “SPOT peptide array binding signal intensity” value was at most 0.

These binders were tested against ScAbp1 in the same assay as above.
Summary of the method: as §1
AAAPKHAPPPVPNET was tested, and the “SPOT peptide array binding signal intensity” value was at most 0.

These binders were tested against ScBbc1 in the same assay as above.
Summary of the method: as §1
In the case of AAAPKHAPPPVPNET, the “SPOT peptide array binding signal intensity” value is reported as at most 0.

Each binder was assayed against ScBem1-D1 in the same assay as above.
Summary of the method: as §1
AAAPKHAPPPVPNET was tested, and the “SPOT peptide array binding signal intensity” value was at most 0.

These binders were tested against ScBzz1-D1 in the same assay as above.
Summary of the method: as §1
In the case of AAAPKHAPPPVPNET, the “SPOT peptide array binding signal intensity” value is reported as 413.

What follows are binders tested against ScBzz1-D2 in the same assay as above.
Summary of the method: as §1
AAAPKHAPPPVPNET was tested, and the “SPOT peptide array binding signal intensity” value was at most 0.

What follows are binders tested against ScCyk3 in the same assay as above.
Summary of the method: as §1
In the case of AAAPKHAPPPVPNET, the “SPOT peptide array binding signal intensity” value is reported as at most 0.

These binders were tested against ScFus1 in the same assay as above.
Summary of the method: as §1
AAAPKHAPPPVPNET was tested, and the “SPOT peptide array binding signal intensity” value was at most 0.

These binders were tested against ScHof1 in the same assay as above.
Summary of the method: as §1
AAAPKHAPPPVPNET was tested, and the “SPOT peptide array binding signal intensity” value was at most 0.

The binders below were run against ScHse1 in the same assay as above.
Summary of the method: as §1
In the case of AAAPKHAPPPVPNET, the “SPOT peptide array binding signal intensity” value is reported as at most 0.

The binders below were run against ScLsb1 in the same assay as above.
Summary of the method: as §1
In the case of AAAPKHAPPPVPNET, the “SPOT peptide array binding signal intensity” value is reported as at most 0.

The binders below were run against ScLsb2 in the same assay as above.
Summary of the method: as §1
AAAPKHAPPPVPNET was tested, and the “SPOT peptide array binding signal intensity” value was at most 0.

What follows are binders tested against ScLsb3 in the same assay as above.
Summary of the method: as §1
For AAAPKHAPPPVPNET, the “SPOT peptide array binding signal intensity” value was at most 0.

The binders below were run against ScLsb4 in the same assay as above.
Summary of the method: as §1
In the case of AAAPKHAPPPVPNET, the “SPOT peptide array binding signal intensity” value is reported as at most 0.

The binders below were run against ScMyo3 in the same assay as above.
Summary of the method: as §1
With AAAPKHAPPPVPNET the “SPOT peptide array binding signal intensity” value was 1370.

These binders were tested against ScMyo5 in the same assay as above.
Summary of the method: as §1
In the case of AAAPKHAPPPVPNET, the “SPOT peptide array binding signal intensity” value is reported as 1840.

Each binder was assayed against ScNbp2 in the same assay as above.
Summary of the method: as §1
AAAPKHAPPPVPNET was tested, and the “SPOT peptide array binding signal intensity” value was at most 0.

The binders below were run against ScPex13 in the same assay as above.
Summary of the method: as §1
With AAAPKHAPPPVPNET the “SPOT peptide array binding signal intensity” value was at most 0.

The binders below were run against ScRvs167 in the same assay as above.
Summary of the method: as §1
With AAAPKHAPPPVPNET the “SPOT peptide array binding signal intensity” value was 0.167.

Each binder was assayed against ScSho1 in the same assay as above.
Summary of the method: as §1
With AAAPKHAPPPVPNET the “SPOT peptide array binding signal intensity” value was at most 0.

Each binder was assayed against ScSla1-D1-D2 in the same assay as above.
Summary of the method: as §1
In the case of AAAPKHAPPPVPNET, the “SPOT peptide array binding signal intensity” value is reported as at most 0.

Each binder was assayed against ScSla1-D3 in the same assay as above.
Summary of the method: as §1
AAAPKHAPPPVPNET was tested, and the “SPOT peptide array binding signal intensity” value was at most 0.

These binders were tested against SpAbp1-D1 in the same assay as above.
Summary of the method: as §1
For AAAPKHAPPPVPNET, the “SPOT peptide array binding signal intensity” value was at most 0.

What follows are binders tested against SpBbc1 in the same assay as above.
Summary of the method: as §1
With AAAPKHAPPPVPNET the “SPOT peptide array binding signal intensity” value was 1.5.

The binders below were run against SpBzz1-D1 in the same assay as above.
Summary of the method: as §1
In the case of AAAPKHAPPPVPNET, the “SPOT peptide array binding signal intensity” value is reported as at most 0.

The binders below were run against SpBzz1-D2 in the same assay as above.
Summary of the method: as §1
With AAAPKHAPPPVPNET the “SPOT peptide array binding signal intensity” value was at most 0.

These binders were tested against SpCyk3 in the same assay as above.
Summary of the method: as §1
For AAAPKHAPPPVPNET, the “SPOT peptide array binding signal intensity” value was at most 0.

What follows are binders tested against SpHof1 in the same assay as above.
Summary of the method: as §1
In the case of AAAPKHAPPPVPNET, the “SPOT peptide array binding signal intensity” value is reported as at most 0.

What follows are binders tested against SpHof1-2 in the same assay as above.
Summary of the method: as §1
With AAAPKHAPPPVPNET the “SPOT peptide array binding signal intensity” value was at most 0.

Each binder was assayed against SpHof1-3 in the same assay as above.
Summary of the method: as §1
For AAAPKHAPPPVPNET, the “SPOT peptide array binding signal intensity” value was 5.75.

These binders were tested against SpHse1 in the same assay as above.
Summary of the method: as §1
With AAAPKHAPPPVPNET the “SPOT peptide array binding signal intensity” value was 58.8.

These binders were tested against SpLsb1 in the same assay as above.
Summary of the method: as §1
With AAAPKHAPPPVPNET the “SPOT peptide array binding signal intensity” value was at most 0.

Each binder was assayed against SpLsb4 in the same assay as above.
Summary of the method: as §1
With AAAPKHAPPPVPNET the “SPOT peptide array binding signal intensity” value was at most 0.

These binders were tested against SpMyo1 in the same assay as above.
Summary of the method: as §1
For AAAPKHAPPPVPNET, the “SPOT peptide array binding signal intensity” value was 1720.

The binders below were run against SpNbp2 in the same assay as above.
Summary of the method: as §1
AAAPKHAPPPVPNET was tested, and the “SPOT peptide array binding signal intensity” value was at most 0.

Each binder was assayed against SpPex13 in the same assay as above.
Summary of the method: as §1
With AAAPKHAPPPVPNET the “SPOT peptide array binding signal intensity” value was at most 0.

The binders below were run against SpRvs167 in the same assay as above.
Summary of the method: as §1
With AAAPKHAPPPVPNET the “SPOT peptide array binding signal intensity” value was at most 0.

These binders were tested against SpSla1-D1-D2 in the same assay as above.
Summary of the method: as §1
In the case of AAAPKHAPPPVPNET, the “SPOT peptide array binding signal intensity” value is reported as at most 0.

What follows are binders tested against SpSla1-D3 in the same assay as above.
Summary of the method: as §1
AAAPKHAPPPVPNET was tested, and the “SPOT peptide array binding signal intensity” value was at most 0.
